Measured values from ChEMBL document CHEMBL3988442, “University of Dundee, Small-Polar-MMV Screening Library” (2021).
Screen size: about 48,000 compounds; about 13,000 (27%) showed an effect of 50% or more. The list shows a part of the results.

Test system: Wolbachia pipientis
Test: Anti-Wolbachia Cell-Based Screen
Type: functional
Set-up: scale not given: in the data most compounds retested in dose-response had high values
Conditions: 5 µM

Row | SMILES | Percent Effect
1 | CCC(CC)c1nnc(NC(=O)N2CCC(C(N)=O)CC2)s1 | -0.6648%
2 | O=C(Nc1cccc(F)c1)NC1CCN(Cc2ccncc2)CC1 | -11.06%
3 | Cc1ccc(C(O)CNCCn2cccn2)cc1C (centres undefined) | -13.13%
4 | Cc1ccsc1C(Cc1ccccc1)NC(=O)CNC(=O)C1CC1 (centres undefined) | -6.693%
5 | c1ccc(-c2cnc(CN3CCn4c(nnc4C4CC4)C3)o2)cc1 | -9.736%
6 | O=C(c1cncs1)N1CCC(c2cnccn2)CC1 | 100.4%
7 | CN(C)C(=O)CN1CCC2(CCCN(c3ncc(F)cn3)C2)C1=O (centres undefined) | -17.79%
8 | Cc1nc(O)c2nnn(C[C@H]3CCCN3C(=O)C3CCCC3)c2n1 | 86.1%
9 | CN(Cc1ccco1)C(=O)NC(Cn1ccnc1)C(C)(C)C (centres undefined) | -3.966%
10 | CC(=O)N1CCC2(C1)c1ccccc1S(=O)(=O)N2Cc1ccccc1 (centres undefined) | 103.8%
11 | Cc1nn(CC(=O)NCC2(C(N)=O)CCOCC2)c(C)c1Cl | 113.9%
12 | Cc1c(C(=O)N2CC(O)C2)nnn1-c1cccc2cnccc12 | -2.34%
13 | NCC1Cc2cc(F)cc(-c3cnccn3)c2O1 (centres undefined) | -7.505%
14 | CC(C)(CN1CCCC1)CN1CCC(Cn2cc(C3CC3)nn2)CC1 | 12.62%
15 | O=C1NC2(Cc3ccccc31)CN(CC1CCNC1)C2 (centres undefined) | 109.8%
16 | OCCNC1CSCCc2ccccc21 (centres undefined) | -7.147%
17 | CCc1cnc(N2C[C@@H](NC(=O)c3cscn3)[C@H]3COC[C@H]32)nc1.O=C(O)C(F)(F)F | -6.299%
18 | COc1ccc(NC(=O)Cc2c(C)nc3c(c2C)c(=O)[nH]n3C)cn1 | 22.04%
19 | Cc1nc(C(=O)N2C[C@@H]3CN(S(C)(=O)=O)CCO[C@@H]3C2)cs1 | -14.32%
20 | CCc1nnsc1C(=O)N1CCN(CC(O)CC)CC1 (centres undefined) | -1.027%
21 | CCn1cnnc1Cc1nc2c([nH]1)CC(c1ccc(Cl)cc1)CNC2=O (centres undefined) | 5.995%
22 | Cc1n[nH]c(C)c1CCC(=O)N(C)Cc1cn[nH]c1-c1ccc(F)cc1 | 62.4%
23 | Cc1cc(CS(=O)(=O)N(C)C(C)c2ccc(Cl)cc2)on1 (centres undefined) | 1.246%
24 | COC(=O)C(c1cc(F)ccc1F)N(C)C(=O)c1cnc(C)cn1 (centres undefined) | 103%
25 | Cc1nc(CCN2CCC(Oc3ccccc3F)CC2)c(C)s1 | 0%

Row | SMILES | Percent Effect
26 | CC(C)(C)NC(=O)CN1CCCN(c2ccc(C#N)cn2)CC1 | 24.81%
27 | Cc1ccc(CN2C(=O)CC[C@]23CC[C@@H](NC2CCOC2)CC3)cc1.O=C(O)C(F)(F)F (some centres undefined) | -29.75%
28 | Cc1nc(C)n(CC2CN(Cc3ccncc3)Cc3nccn3C2)n1.O=C(O)C(F)(F)F.O=C(O)C(F)(F)F (centres undefined) | -4.303%
29 | CCC(=O)NC1CCCN(Cc2ccc(-n3ccnc3)cc2)C1 (centres undefined) | 12%
30 | Cc1cc(C(=O)N(C)Cc2cnn(C)c2)c(NC(=O)C(C)(C)C)s1 | -6.693%
31 | CCn1cnnc1CNC(=O)N1CCN(c2ccccc2OC)CC1 | 95.25%
32 | CN1CCC(C2CCN(Cc3cccc(-n4cccn4)c3)CC2)C1 (centres undefined) | -5.048%
33 | COCc1nn(Cc2ccc(Cl)s2)c(=O)o1 | 85.2%
34 | O=C(O)C(F)(F)F.O=C(c1ccccc1)N1CCC2(CCCN2c2ncccn2)CC1 | 93.81%
35 | CCc1nnc2n1CCN(C(=O)c1cc(Br)c[nH]1)C2 | 2.696%
36 | COc1ccccc1C1(C(=O)NCCN2CCOCC2)CCOCC1 | 3.862%
37 | Cc1ccc(CN2CCN(CC(=O)N(C)C)[C@@H]3CS(=O)(=O)C[C@@H]32)cc1C | 8.037%
38 | CCc1nc(C)c([C@H]2CN(C)C[C@@H]2C(=O)NC(C)(C)c2ccccc2)[nH]1 | -16%
39 | Cc1cc(CNCc2c(C)nn(C)c2N2CCOCC2)no1 | -8.986%
40 | O=C(O)C(F)(F)F.O=C1[C@H]2CN(C3CCOC3)C[C@H]2CN1c1ccccc1 (some centres undefined) | -7.814%
41 | COc1cc(C(=O)NCC2CCCO2)nc2c(C)cc(F)cc12 (centres undefined) | 102.3%
42 | Fc1ccc(CN2CCO[C@H]3[C@H](OCC4CCCC4)CC[C@@H]32)cc1.O=C(O)C(F)(F)F | 109%
43 | Cc1noc(C)c1Cc1nc(C2CC2)no1 | -12.44%
44 | Cc1c(C(=O)N2CCCOCC2)nnn1-c1cccc2cnccc12 | 5.187%
45 | CCn1cnnc1CNC(=O)NCC(C)(CC)N1CCOCC1 (centres undefined) | -7.317%
46 | O=S(=O)(N1CCCC1)N1CCCCC1CCc1ccccc1 (centres undefined) | 1.463%
47 | O=C(NCCNc1cnccn1)N1CCCC1 | 0.5946%
48 | COc1ccccc1N1CCN(C(=O)CCn2ccnc2C)CC1(C)C | 3.273%
49 | Cc1ccc(-n2ncc(C(=O)N(C)C3CCN(C)CC3)c2N)cc1C | 137.5%
